Bioassay records deposited in PubChem BioAssay by National Center for Advancing Translational Sciences (NCATS).
A selection: hits, their analogues and other compounds. The true share with any hit is near 3.3%.
Sm TGR block – S. mansoni TGR enzyme inhibition; purified TGR, DTNB reduction, TNB absorbance 405 nm; Potency, µM (titrated, usually from 114 µM), for the others: top-dose activity change, negative = inhibition, usual class: inhibitors; actives 3% (n = 360,000); AID 485364; also: % is scaled to controls: 0 for no effect and ±100 for the full control effect; nearly all actives have a fitted effect of over 60% in size
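TGR 20 nM + NADPH 100 uM (dispensed conc.), cpd preinc 15 min RT; start with NADPH (500 uM addition) then DTNB (15 mM addition). Kinetic TNB absorbance, 405 nm filter. Four-parameter Hill fit across titration.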
AmpC detergent – blocks E. coli AmpC beta-lactamase in detergent assay | P00811 | AmpC hydrolysis of nitrocefin, absorbance 480 nm, 0.01% Triton | Potency, µM (series often up to 114 µM), inactives show at the top dose activity change, negative = inhibition, most hits filed as inhibitors | actives 0.041% (n = 370,000);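 also: 0% = no-compound wells and -100% = no-enzyme wells; nearly all actives have a fitted effect of over 25% in size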
Target sequence (P00811 whole entry, looked up): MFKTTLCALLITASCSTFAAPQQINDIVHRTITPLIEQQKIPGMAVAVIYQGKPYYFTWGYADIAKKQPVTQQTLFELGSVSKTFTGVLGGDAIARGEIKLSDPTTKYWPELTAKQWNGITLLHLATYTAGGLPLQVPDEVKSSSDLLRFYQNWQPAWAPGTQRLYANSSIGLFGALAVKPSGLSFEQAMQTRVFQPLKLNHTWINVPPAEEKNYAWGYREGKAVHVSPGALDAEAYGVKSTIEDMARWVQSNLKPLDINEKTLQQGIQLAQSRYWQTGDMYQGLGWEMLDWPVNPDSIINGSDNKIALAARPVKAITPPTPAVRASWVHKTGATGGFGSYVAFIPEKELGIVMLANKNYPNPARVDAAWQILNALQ
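AmpC (5.3 nM in the dispensed reagent) in 20 mM phosphate pH 7.0 with 0.01% (detergent screen) or 0.0001% Triton X-100 was preincubated with compounds for 15 min at room temperature. Nitrocefin was then added from an 800 uM solution, and hydrolysis was followed at 480 nm.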
SARS PLpro yeast – SARS-CoV PLP inhibition in yeast | actives 0.19% (n = 330,000) | S. cerevisiae expressing SARS-CoV PLpro, growth rescue | Potency, µM (highest dose often 32.9 µM), for the others: top-dose activity, positive = growth rescue, actives largely listed as activators; calls by dose curve; also: 0% is about no effect; nearly all actives have a fitted effect of over 55% in size
AmpC inh no detg – inhibitors of E. coli AmpC beta-lactamase without detergent; AmpC nitrocefin hydrolysis, absorbance 480 nm, 0.0001% Triton; Potency, µM (top dose mostly 57.1 µM), for the others: top-dose activity change, negative = inhibition, hits mostly inhibitors; actives 0.52% (n = 330,000); AID 485341;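 also: plate controls were no compound for no effect and no enzyme for full effect; nearly all actives have a fitted effect of over 20% in size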
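20 mM phosphate pH 7.0 + 0.01% (detergent screen) or 0.0001% Triton X-100; 5.3 nM AmpC reagent; cpd preinc 15 min RT; nitrocefin (800 uM stock) to start; A480 q20 s × 4 min; Activity was normalised to no-enzyme and no-compound control wells.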
RE007 growth inh – less growth of the S. pombe RE007 Vpr strain; Potency, µM (doses to about 92.2 µM), for inactives: top-dose activity change, negative = less growth, hits mostly inhibitors; actives 0.21% (n = 360,000); S. pombe RE007 Vpr strain, BacTiter-Glo ATP luminescence, 24 h; active = well fitted falling curve with a large enough effect; inconclusive = small, poorly fitted or top-dose-only effect; inactive = no such curve, though single readings can be large or run the other way; also: % is scaled to controls: 0 for no effect and ±100 for the full control effect; nearly all actives have a fitted effect of over 50% in size
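Fission yeast strain RE007, carrying one chromosomally integrated HIV-1 vpr copy, was seeded at OD 0.01 in PMG+AL medium with 23 nL pinned compound. After 24 h at 30 °C and 99% humidity, viability was read by BacTiter-Glo luminescence.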
Tb PYK inh – inhibitors of Trypanosoma brucei pyruvate kinase | Q57TT1 | TbPYK enzyme, Kinase-Glo Plus ATP luminescence, 45 min | Potency, µM (doses to about 76.8 µM), for inactives: top-dose activity, negative = inhibition, usual class: inhibitors | actives 0.12% (n = 410,000) | AID 624173; also: % is scaled to controls: 0 for no effect and ±100 for the full control effect; nearly all actives have a fitted effect of over 50% in size
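Luminescence from Kinase-Glo Plus, added after a 45-minute room-temperature reaction, served as the end-point read-out. The enzyme and substrate were preincubated with compound before ADP (130 uM final) initiated turnover. Concentration-effect curves came from normalized qHTS data.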
* marks the source's active call; other numbers are inactive results; ? = inconclusive; nt = no result given. Unless noted, calls follow the shape of the dose curve; as a rule, active = well fitted curve in the direction sought with a large enough effect; inconclusive = small, poorly fitted or top-dose-only effect, or another doubt; inactive = no such curve, though single readings can be large; an effect the other way counts as inactive or inconclusive. Potency is read from the fitted curve at half-maximal effect.

SMILES	Sm TGR block	AmpC detergent	SARS PLpro yeast	AmpC inh no detg	RE007 growth inh	Tb PYK inh
CC(/C=N/n1c(-c2cccnc2)n[nH]c1=S)=C\c1ccco1	40µM*	-6%	3%	-39%	-16%	?
COc1cccc(/C=C2/CCC(CN(C)C)C2=O)c1 (stereo not given)	nt	nt	nt	nt	8.9µM*	-23%
OCC1OC(OC2C(CO)OC(OC3C(CO)OC(O)C(O)C3O)C(O)C2O)C(O)C(O)C1O (stereo not given)	nt	nt	nt	nt	nt	0%
C=C1C(=O)O[C@H]2[C@H]1[C@@H](O)CC(=C)[C@@H]1CC(=O)[C@@H](C)[C@H]21	22µM*	?	0%	-17%	3%	-3%
O=C(CN1C(=O)COc2ccc(S(=O)(=O)N3CCCC3)cc21)N1CCN(c2ccccc2F)CC1	0%	10%	nt	nt	nt	-13%
O=C(NCC1CCCO1)c1ccc(CS(=O)(=O)c2c(Cl)cccc2Cl)o1 (stereo not given)	-4%	-8%	-3%	-5%	6%	-4%
Cc1ccccc1N=Nc1ccc(O)c2ncccc12	-2%	-8%	3.5µM*	-19%	6%	-19%
CCOc1ccc(N2C(=O)CC(N3CCN(c4ccccc4OC)CC3)C2=O)cc1 (stereo not given)	40µM*	-9%	-33%	106%	28µM*	-3%
COc1ccc(OCC(=O)c2c(O)c3ccccc3oc2=O)cc1	32µM*	-13%	-3%	-25%	7%	-25%
CC(C)CC(=O)NCC1(N(C)C)CCCCC1	-5%	22%	nt	nt	nt	-6%
NS(=O)(=O)c1ccc(-c2ccc(C=NC3CCS(=O)(=O)C3)o2)cc1 (stereo not given)	71µM*	?	1%	-29%	10%	-1%
CCOc1ccc2[nH]c(=O)c(C(c3nnnn3C3CCCCC3)N3CCN(C)CC3)cc2c1 (stereo not given)	?	-2%	11%	-13%	10%	2%
COc1ccc(CNc2oc(-c3ccc(COc4ccccc4C)o3)nc2C#N)cc1	-2%	0%	nt	nt	nt	1%
CCOC(=O)C1CCCN(C(=O)c2ccc(S(=O)(=O)NCc3ccco3)cc2)C1 (stereo not given)	25µM*	?	-13%	-1%	-14%	0%
Cc1nc2ccccc2c(=O)n1/N=C/c1ccco1	-14%	-14%	1%	-6%	1%	6%
COC(=O)c1c(N2C(=O)[C@H]3[C@@H](C2=O)[C@]2(C(=O)Nc4c(C)cccc42)N2CCC[C@@H]32)sc(C)c1C	-23%	-2%	10%	72%	-19%	3%
Cc1cccc(NC(=O)C(NS(=O)(=O)c2cccc3nsnc23)c2ccccc2)c1C (stereo not given)	8%	0%	nt	nt	nt	-1%
O=S(=O)(c1ccc2ccccc2c1)N1CCN(c2ccc(O)cc2)CC1	nt	nt	-12%	10µM*	-18%	?
COC(=O)c1ccc(C2c3c(oc4ccccc4c3=O)C(=O)N2CCCN2CCOCC2)cc1 (stereo not given)	25µM*	-18%	-6%	31%	-15%	-21%
CC1CCc2nn(CC(=O)Nc3ccc(F)cc3F)cc2C1 (stereo not given)	8%	?	-9%	40µM*	-6%	-3%
CCCOc1ccccc1C(=O)Nc1nc2c(s1)CCCC2	6%	21%	nt	nt	nt	1%
O=C(CNC(=O)c1ccccc1O)N/N=C/c1cc(Br)ccc1OC(=O)/C=C/c1ccco1	?	-14%	32%	3.2µM*	-17%	-3%
Cc1ccc(S(=O)(=O)n2nc(-c3ccccc3)nc2NCc2ccc(Cl)cc2)cc1	10%	-3%	nt	nt	nt	-2%
COc1ccc(/C=C(\C#N)C(=O)OCC(=O)NCc2ccccc2OC)cc1	2%	?	-13%	32µM*	-22%	0%
CC12CCC(=O)N1C(C(=O)Nc1cccc(S(=O)(=O)N3CCCCC3)c1)CS2 (stereo not given)	2%	-6%	-12%	-18%	-6%	2%
SMILES	Sm TGR block	AmpC detergent	SARS PLpro yeast	AmpC inh no detg	RE007 growth inh	Tb PYK inh
O=C(NCc1ccco1)c1ccc2nc3sc4c(c3c(=O)n2c1)CCCC4	11µM*	2%	-4%	47%	nt	nt
COc1cccc(NC(=O)CSc2nccn2Cc2ccc3c(c2)OCO3)c1	-1%	-4%	nt	nt	nt	6%
Nc1ccc2c(c1)C/C(=C/c1ccco1)C2=O	16µM*	-8%	-53%	-32%	?	-12%
CCc1nc2c(sc3nc4c(cc32)COC(C)(C)C4)c(=O)n1Cc1ccco1	?	-2%	-6%	-1%	-20%	-26%
Cc1cc(=S)cc(C)n1CCCn1ccnc1	11µM*	?	7%	-6%	-17%	6%
Cc1cccc(C)c1N(CC(=O)Nc1cc(Cl)ccc1Oc1ccccc1)S(C)(=O)=O	2%	?	-3%	0.16µM*	20%	5%
CC(C)(C)c1ccc(C(=O)NC(=S)NNC(=O)c2cccs2)cc1	-33%	?	-29%	-58%	nt	-26%
COc1cccc(C(=O)Nc2cccc(OCc3cc(=O)n4cc(C)ccc4n3)c2)c1	-4%	-2%	nt	nt	nt	-5%
Cc1ccc[n+](CC(=O)Nc2ccc([N+](=O)[O-])cc2)c1	35µM*	-13%	3%	-23%	28%	4%
O=C(O)C1CSC(c2coc3ccccc3c2=O)N1 (stereo not given)	2.5µM*	?	-18%	-14%	40µM*	-11%
CCc1cc2c(=O)n(Cc3ccco3)c(SCC(=O)NC3CCS(=O)(=O)C3)nc2s1 (stereo not given)	16µM*	-19%	-3%	-8%	-5%	-7%
CCN(CC)c1nn2c(=O)c(C(=O)NCCc3cccc(C)c3)cnc2s1	1%	-9%	nt	nt	nt	-10%
O=C(CCl)Nc1cccc(Oc2ccccc2)c1	11µM*	-14%	3%	-50%	54%	-1%
COc1ccc(/C=N/NC2=NS(=O)(=O)c3ccccc32)cc1	-2%	3%	2%	-15%	6%	-3%
Cc1ccccc1OCC(=O)NCC(c1ccc(Cl)cc1)N1CCCCC1 (stereo not given)	-6%	17%	nt	nt	nt	0%
CC1(CCl)N([O-])C2=C(CCCC2)[N+]1=O (stereo not given)	40µM*	4%	0%	-12%	-1%	-5%
C/C(=N\Nc1nc2ccccc2c(=O)n1O)c1ccco1	40µM*	-1%	8%	-14%	7%	-6%
CCN(CC)C(=O)OCCc1cc2ccccc2c(=O)o1	3.2µM*	-2%	-2%	-25%	4%	-4%
COc1ccc(NC(=O)c2ncoc2-c2ccco2)cc1Cl	-6%	1%	nt	nt	nt	-6%
